# Test results published in PubChem BioAssay.
# Several values for one entry are separate records, joined by “and”; a condition that tells them apart may be missing. Equal entries are not always repeated. Activity calls are given as the source filed them.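 The calls were made as follows, unless noted: active = compound raises insulin release from rat beta cells at 5 mM glucose, no numeric limit stated; inactive = the rest.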
# Columns and labels:
# [1] = stimulators of nuclear beta-catenin in C2C12, primary screen, imaging, WNT3A-conditioned medium, mouse C2C12, NPC library (AID 1117326; in the data active = nuclear beta-catenin stimulation mostly above about 4.2%, no sharp cut-off; inactive = mostly below about 10%); conditions: stronger effect = higher value
# [2] = stimulators of insulin release from INS-1E, primary screen, cell-based, 5 mM glucose, NPC library (AID 1117329); conditions: rat INS-1E insulin secretion, at 10 µM, stronger effect = higher value
# [3] = growth inhibition of GSK3B-pretreated HCT116 cells – cell-based, CellTiter-Glo, 0.2 to 20 µM (AID 1117336;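 active = compounds lowering colon cancer cell viability after pretreatment blocking the GSK3B kinase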); conditions: HCT116 viability after GSK3B inhibitor, at 20 µM, stronger effect = higher value
# [4] = inhibition of endothelial tube formation, primary screen, imaging, VEGF stimulated, CD31 staining, tube area, NPC library (AID 1117340;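 active = compound that reduces growth-factor-driven endothelial tube area in a mixed cell culture, no cutoff stated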); conditions: VEGF-stimulated ADSC/ECFC co-culture, at 10 µM, stronger effect = higher value
# [5] = glucagon-like peptide 1 release enhancers, primary assay, NCI-H716 cell line, NPC library (AID 1117341;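 active = compound raises GLP1 secretion from the human gut endocrine cells, with no numeric limit stated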); conditions: NCI-H716 cells, at 10 µM, stronger effect = higher value
# [6] = HCT116 colon cancer cell growth inhibition, primary screen, CellTiter-Glo luminescence, NPC library (AID 1117342;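 active = compounds that lower survival of HCT116 colon cancer cells in the luminescence readout, no numeric limit stated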); conditions: at 20 µM (top of the series)
# [7] = CellTiter-Glo luminescent readout of SW480 viability loss, NPC library primary (AID 1117343;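 active = compounds that lower viability of the colon cancer cells in the luminescence readout, with no numeric limit stated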); conditions: CellTiter-Glo luminescence; at 20 µM (top of the series)
# [8] = decreased DLD-1 cellular survival, CellTiter-Glo luminescent readout, NPC compound collection, primary HTS (AID 1117346;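 active = compounds that lower survival of DLD-1 colon cancer cells in the luminescence readout, no cutoff given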); conditions: DLD-1 viability, CellTiter-Glo luminescence; at 20 µM (top of the series)
# [9] = molecular target: NAD(+) hydrolase SARM1 (Homo sapiens) (UniProt Q6SZW1); assay: SARM1 TIR NADase inhibitors, cell lysate, NAD-Glo luminescence (AID 1508614;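 active = compound whose remaining NAD level is above about 45 nM, limit read from the data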;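 also: higher remaining NAD means stronger inhibition of SARM1 NADase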); conditions: SAM-TIR HEK293T lysate NADase, at 1 µM, stronger effect = higher value
# Sequence of NAD(+) hydrolase SARM1 (Homo sapiens) (Q6SZW1 whole entry, looked up, the tested form may be a part): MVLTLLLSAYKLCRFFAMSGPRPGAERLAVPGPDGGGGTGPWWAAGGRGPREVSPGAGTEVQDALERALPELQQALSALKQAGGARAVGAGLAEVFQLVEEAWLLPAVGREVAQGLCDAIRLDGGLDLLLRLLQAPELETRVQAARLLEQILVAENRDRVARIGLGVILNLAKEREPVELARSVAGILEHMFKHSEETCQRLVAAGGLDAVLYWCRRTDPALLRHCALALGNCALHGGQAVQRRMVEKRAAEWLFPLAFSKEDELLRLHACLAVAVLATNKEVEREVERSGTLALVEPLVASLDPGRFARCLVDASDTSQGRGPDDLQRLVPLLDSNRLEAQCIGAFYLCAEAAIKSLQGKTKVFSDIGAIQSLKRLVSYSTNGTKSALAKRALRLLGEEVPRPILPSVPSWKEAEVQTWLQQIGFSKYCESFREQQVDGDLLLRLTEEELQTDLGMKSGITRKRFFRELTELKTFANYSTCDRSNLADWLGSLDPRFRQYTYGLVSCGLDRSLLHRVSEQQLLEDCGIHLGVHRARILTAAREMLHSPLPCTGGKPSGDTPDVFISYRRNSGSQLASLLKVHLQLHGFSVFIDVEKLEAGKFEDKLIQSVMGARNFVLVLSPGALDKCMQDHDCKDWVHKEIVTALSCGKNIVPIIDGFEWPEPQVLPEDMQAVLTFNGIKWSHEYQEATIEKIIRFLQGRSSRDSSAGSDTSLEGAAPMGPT
# [10] = molecular target: Mitogen-activated protein kinase 7 (Homo sapiens) (UniProt Q13164); assay: ERK5 transactivation activators in reporter cells, primary screen, cell-based, HTS (AID 1508626;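 active = luciferase signal above three times the same-plate solvent-only control wells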;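 also: luciferase driven by Gal4-ERK5 fusion binding five Gal4 sites before minimal TATA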); conditions: HeLa Gal4-ERK5 transactivation, 18 h, at 5 µM, stronger effect = higher value
# Sequence of Mitogen-activated protein kinase 7 (Homo sapiens) (Q13164 whole entry, looked up, the tested form may be a part): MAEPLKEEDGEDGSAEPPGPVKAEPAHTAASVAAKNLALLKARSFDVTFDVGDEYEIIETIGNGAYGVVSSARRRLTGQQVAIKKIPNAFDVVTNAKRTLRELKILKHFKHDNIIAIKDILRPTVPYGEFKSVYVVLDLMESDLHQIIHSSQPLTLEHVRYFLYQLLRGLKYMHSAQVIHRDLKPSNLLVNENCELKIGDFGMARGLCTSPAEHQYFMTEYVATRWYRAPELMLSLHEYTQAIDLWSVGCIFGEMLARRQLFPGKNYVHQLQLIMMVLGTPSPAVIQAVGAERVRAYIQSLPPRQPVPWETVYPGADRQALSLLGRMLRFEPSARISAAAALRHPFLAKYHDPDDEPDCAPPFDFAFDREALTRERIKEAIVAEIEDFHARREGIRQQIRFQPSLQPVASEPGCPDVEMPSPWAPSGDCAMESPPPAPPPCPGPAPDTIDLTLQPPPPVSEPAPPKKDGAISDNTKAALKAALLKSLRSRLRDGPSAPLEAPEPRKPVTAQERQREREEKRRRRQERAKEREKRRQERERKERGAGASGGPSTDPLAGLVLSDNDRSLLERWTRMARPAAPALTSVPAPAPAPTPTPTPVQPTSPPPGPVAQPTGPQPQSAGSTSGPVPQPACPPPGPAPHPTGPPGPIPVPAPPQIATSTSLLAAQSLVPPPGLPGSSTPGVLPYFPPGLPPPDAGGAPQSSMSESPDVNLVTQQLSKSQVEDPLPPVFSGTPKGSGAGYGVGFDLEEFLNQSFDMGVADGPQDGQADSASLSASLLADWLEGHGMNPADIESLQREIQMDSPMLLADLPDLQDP
# [11] = hESC survival regulators, cell-based (AID 493140; call rule not given here;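 also: cells exposed to compounds for four days before counting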); conditions: human embryonic stem cell survival screen; stronger effect = higher value
# [12] = liver-stage malaria parasite growth inhibition, primary screen, cell-based, HepG2, luciferase luminescence, HepG2 viability (AID 624349; in the data active = parasite load remaining mostly below about 12%, no sharp cut-off; inactive = mostly above about 10%;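 also: 100% = mean of DMSO negative control wells on the same plate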); conditions: P. berghei liver stage in HepG2, luciferase luminescence, concentration not given here; parasite load remaining: stronger effect = lower value; viability: measured here: HepG2 viability without parasites
# [13] = sensitizers of A549 cells to miR-34 induction, primary screen, imaging, A549 dox-inducible miR-34, nuclei and caspase counts (AID 1347080;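 active = compounds whose cell count with miR-34 switched on is under 0.7 times the count with it off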); conditions: A549 miR-34 inducible, Hoechst nuclei count, 48 h
# [14] = survival rescue of mitochondrial mutant cells in low glucose, primary screen, MELAS cybrids, Rieske KO mouse fibroblasts, CellTiter-Glo (AID 1508586;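 active = mean z-score across replicates of 1.96 or higher in either the MELAS or the Rieske mutant cell line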;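 also: z relative to plate mean and SD of compound and empty wells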)
# [15] = measured here: relative caspase fold change +Dox/-Dox
# [16] = measured here: total cells with miR-34 induction, stronger effect = lower value
# [17] = measured here: total cells without miR-34 induction
# [18] = MELAS cybrid survival, CellTiter-Glo 48 h, stronger effect = higher value
# [19] = Rieske KO mouse fibroblast survival, CellTiter-Glo 72 h
smiles,measurement,setting,value
[N-]=[N+]=CC(=O)OC[C@H](N)C(=O)O,nuclear beta-catenin stimulation,[1]; at 10 µM,-2.7% (inactive)
same,nuclear beta-catenin stimulation,"[1]; stimulation, at 2 µM",-2.4%
same,insulin secretion stimulation,[2],-0.2% (inactive)
same,viability decrease,[3],50.2% (active)
same,tube area decrease,[4],12.9% (inactive)
same,GLP1 secretion stimulation,[5],-1.4% (inactive)
same,inhibition of viability,[6],77.9% (active)
same,viability decrease (inhibition),[7],104% (active)
same,viability decrease (inhibition),[8],57.8% (active)
same,remaining NAD,[9],10 nM (inactive)
same,luciferase signal,[10],40 AU (inactive)
O=S(=O)(O)c1cc(O)ccc1O,survival,[11],4.5 (inactive)
same,parasite load remaining,[12],113% (inactive)
same,viability,[12],69.3%
same,nuclear beta-catenin stimulation,[1]; at 10 µM,0.1% (inactive)
same,nuclear beta-catenin stimulation,"[1]; stimulation, at 2 µM",2.5%
same,insulin secretion stimulation,[2],3.2% (inactive)
same,viability decrease,[3],-0.4% (inactive)
same,tube area decrease,[4],3% (inactive)
same,GLP1 secretion stimulation,[5],-3% (inactive)
same,inhibition of viability,[6],2.4% (inactive)
same,viability decrease (inhibition),[7],19.4% (inactive)
same,viability decrease (inhibition),[8],10.6% (inactive)
same,fold change,[13]; stronger effect = lower value,0.958 (inactive) and 1.35 (inactive)
same,fold change,[13]; [15],0.623 and 0.929
same,cell count,[13]; [16],8960 and 8580
same,cell count,[13]; [17],9360 and 6370
same,z-score,[14]; [18],-0.259 (inactive) and 0.566 (inactive)
same,z-score,[14]; [19],-0.197 and 0.515
NCCC[C@H](N)C(=O)O,nuclear beta-catenin stimulation,[1]; at 10 µM,1.2% (inactive)
same,nuclear beta-catenin stimulation,"[1]; stimulation, at 2 µM",1.6%
same,insulin secretion stimulation,[2],-2.2% (inactive)
same,viability decrease,[3],-5.15% (inactive)
same,tube area decrease,[4],-2.1% (inactive)
same,GLP1 secretion stimulation,[5],1.4% (inactive)
same,inhibition of viability,[6],-35.4% (inactive)
same,viability decrease (inhibition),[7],98.1% (active)
same,viability decrease (inhibition),[8],0.35% (inactive)
same,remaining NAD,[9],10 nM (inactive)
O=C(NC(=O)c1c(F)cccc1F)Nc1ccc(Cl)c(Oc2ncc(C(F)(F)F)cc2Cl)c1,nuclear beta-catenin stimulation,[1]; at 10 µM,1.2% (inactive)
same,nuclear beta-catenin stimulation,"[1]; stimulation, at 2 µM",-0.3%
same,insulin secretion stimulation,[2],0.25% (inactive)
same,GLP1 secretion stimulation,[5],-8.7% (inactive)
CCCCCCCCOC(=O)c1ccccc1C(=O)OCCCCCCCC,nuclear beta-catenin stimulation,[1]; at 10 µM,3.1% (inactive)
same,nuclear beta-catenin stimulation,"[1]; stimulation, at 2 µM",-1.3%
same,insulin secretion stimulation,[2],0.05% (inactive)
same,viability decrease,[3],5.3% (inactive)
same,GLP1 secretion stimulation,[5],-0.4% (inactive)
same,inhibition of viability,[6],32% (inactive)
same,viability decrease (inhibition),[7],-4.6% (inactive)
same,viability decrease (inhibition),[8],3.6% (inactive)
C[C@]12CC[C@@H]3c4ccc(OC(=O)N(CCCl)CCCl)cc4CC[C@H]3[C@@H]1CC[C@@H]2O,nuclear beta-catenin stimulation,[1]; at 10 µM,-1.2% (inactive)
same,nuclear beta-catenin stimulation,"[1]; stimulation, at 2 µM",0.4%
same,insulin secretion stimulation,[2],-0.9% (inactive)
same,viability decrease,[3],18.1% (inactive)
same,tube area decrease,[4],2.8% (inactive)
same,GLP1 secretion stimulation,[5],2.6% (inactive)
same,inhibition of viability,[6],-23.1% (inactive)
same,viability decrease (inhibition),[7],56.7% (active)
same,viability decrease (inhibition),[8],23.4% (inactive)
same,z-score,[14]; [18],-1.9 (inactive)
same,z-score,[14]; [19],0.249
same,remaining NAD,[9],10 nM (inactive)
CC(C)(C)CC(C)(C)c1ccc(O)cc1,nuclear beta-catenin stimulation,[1]; at 10 µM,-1.8% (inactive)
same,nuclear beta-catenin stimulation,"[1]; stimulation, at 2 µM",-0.9%
same,insulin secretion stimulation,[2],4% (inactive)
same,viability decrease,[3],84.6% (active)
same,tube area decrease,[4],66.9% (active)
same,GLP1 secretion stimulation,[5],28.5% (active)
same,inhibition of viability,[6],74.8% (active)
same,viability decrease (inhibition),[7],142% (active)
same,viability decrease (inhibition),[8],104% (active)
same,remaining NAD,[9],10 nM (inactive)
OC(c1ccccc1)(c1ccccc1)C1CCNCC1,survival,[11],34.8 (inactive)
same,parasite load remaining,[12],42.4% (inactive) and 92.2% (inactive)
same,viability,[12],47.4% and 92.3%
same,nuclear beta-catenin stimulation,[1]; at 10 µM,-0.1% (inactive)
same,nuclear beta-catenin stimulation,"[1]; stimulation, at 2 µM",0.4%
same,insulin secretion stimulation,[2],17.4% (inactive)
same,viability decrease,[3],-5.8% (inactive)
same,tube area decrease,[4],27.7% (inactive)
same,GLP1 secretion stimulation,[5],0.1% (inactive)
same,inhibition of viability,[6],-10.1% (inactive)
same,viability decrease (inhibition),[7],117% (active)
same,viability decrease (inhibition),[8],2.9% (inactive)
same,fold change,[13]; stronger effect = lower value,0.979 (inactive) and 0.871 (inactive)
same,fold change,[13]; [15],1.21 and 1
same,cell count,[13]; [16],8990 and 7950
same,cell count,[13]; [17],9180 and 9130
same,z-score,[14]; [18],-0.109 (inactive) and -0.124 (inactive)
same,z-score,[14]; [19],-0.152 and 0.513
CC(=O)OCC1=C(C(=O)O)N2C(=O)[C@@H](N)[C@H]2SC1,survival,[11],9.33 (inactive)
same,parasite load remaining,[12],107% (inactive) and 94.3% (inactive)
same,viability,[12],91.6% and 74.9%
same,nuclear beta-catenin stimulation,[1]; at 10 µM,-0.8% (inactive)
same,nuclear beta-catenin stimulation,"[1]; stimulation, at 2 µM",0.2%
same,insulin secretion stimulation,[2],-2.9% (inactive)
same,viability decrease,[3],27.2% (inactive)
same,tube area decrease,[4],10.2% (inactive)
same,GLP1 secretion stimulation,[5],1.9% (inactive)
same,inhibition of viability,[6],-5.2% (inactive)
same,viability decrease (inhibition),[7],82.6% (active)
same,viability decrease (inhibition),[8],29.3% (inactive)
same,fold change,[13]; stronger effect = lower value,0.918 (inactive)
same,fold change,[13]; [15],1.55
same,cell count,[13]; [16],8570
same,cell count,[13]; [17],9340
same,z-score,[14]; [18],0.366 (inactive)
same,z-score,[14]; [19],-0.158
CC(C)NCC(O)c1ccccc1Cl (stereo unspecified),nuclear beta-catenin stimulation,[1]; at 10 µM,-0.5% (inactive)
same,nuclear beta-catenin stimulation,"[1]; stimulation, at 2 µM",0.8%
same,insulin secretion stimulation,[2],11.3% (inactive)
same,viability decrease,[3],-4.5% (inactive)
same,tube area decrease,[4],8.9% (inactive)
same,GLP1 secretion stimulation,[5],3.1% (inactive)
same,inhibition of viability,[6],0.8% (inactive)
same,viability decrease (inhibition),[7],23.3% (inactive)
same,viability decrease (inhibition),[8],9% (inactive)
same,fold change,"[13]; stronger effect = lower value, cell number ratio, induced over uninduced",0.961 (inactive)
same,fold change,[13]; [15],0.533
same,cell count,[13]; [16],8950
same,cell count,[13]; [17],9320
same,z-score,[14]; [18],-0.27 (inactive)
same,z-score,[14]; [19],-0.204
CCOc1cc(C=O)ccc1O,nuclear beta-catenin stimulation,[1]; at 10 µM,-1.6% (inactive)
same,nuclear beta-catenin stimulation,"[1]; stimulation, at 2 µM",-0.8%
same,insulin secretion stimulation,[2],0.4% (inactive)
same,viability decrease,[3],5.6% (inactive)
same,tube area decrease,[4],0.8% (inactive)
same,GLP1 secretion stimulation,[5],-3.6% (inactive)
same,inhibition of viability,[6],6% (inactive)
same,viability decrease (inhibition),[7],6.9% (inactive)
same,viability decrease (inhibition),[8],-3% (inactive)
same,remaining NAD,[9],10 nM (inactive)
CCC1(c2cccc(O)c2)CCCCN(C)C1 (stereo unspecified),survival,[11],2.75 (inactive)
same,parasite load remaining,[12],114% (inactive)
same,viability,[12],77.7%
same,nuclear beta-catenin stimulation,[1]; at 10 µM,-0.6% (inactive)
same,nuclear beta-catenin stimulation,"[1]; stimulation, at 2 µM",-0.3%
same,insulin secretion stimulation,[2],19.8% (inactive)
same,viability decrease,[3],10.8% (inactive)
same,tube area decrease,[4],-4.7% (inactive)
same,GLP1 secretion stimulation,[5],1.4% (inactive)
same,inhibition of viability,[6],-13.6% (inactive)
same,viability decrease (inhibition),[7],57% (active)
same,viability decrease (inhibition),[8],13.3% (inactive)
same,fold change,[13]; stronger effect = lower value,0.914 (inactive) and 0.925 (inactive)
same,fold change,[13]; [15],0.54 and 0.493
same,cell count,[13]; [16],8800 and 7600
same,cell count,[13]; [17],9630 and 8210
same,z-score,[14]; [18],-0.204 (inactive) and -0.911 (inactive)
same,z-score,[14]; [19],-0.179 and 0.197
CC(C)(O)C(Cl)(Cl)Cl,nuclear beta-catenin stimulation,[1]; at 10 µM,-0.2% (inactive)
same,nuclear beta-catenin stimulation,"[1]; stimulation, at 2 µM",0.8%
same,insulin secretion stimulation,[2],-2.2% (inactive)
same,viability decrease,[3],-5.6% (inactive)
same,tube area decrease,[4],1.4% (inactive)
same,GLP1 secretion stimulation,[5],1.1% (inactive)
same,inhibition of viability,[6],4.4% (inactive)
same,viability decrease (inhibition),[7],14% (inactive)
same,viability decrease (inhibition),[8],6.7% (inactive)
same,fold change,[13]; stronger effect = lower value,0.973 (inactive)
same,fold change,[13]; [15],0.817
same,cell count,[13]; [16],7820
same,cell count,[13]; [17],8030
same,remaining NAD,[9],10 nM (inactive)
